From PubChem BioAssay (NCATS)
Results filed as inconclusive are left out. Active and inactive are the calls of the source. Unless noted, calls follow the shape of the dose curve; as a rule, active = well fitted curve in the direction sought with a large enough effect; inconclusive = small, poorly fitted or top-dose-only effect, or another doubt; inactive = no such curve, though single readings can be large; an effect the other way counts as inactive or inconclusive.

Legend:
[1] = Vero cells viability qHTS for Zika virus inhibitors (AID 1347167); also: % is scaled to controls: 0 for no effect and ±100 for the full control effect
Procedure, shortened: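 Counter-screen for cytotoxicity of hits from NS2B-NS3 protease qHTS. Overnight-attached cells (2.5 x 10^5 cells/mL, DMEM/4% FBS) were dosed in titration, incubated 24 to 48 hours, then assayed by CellTiter Glo.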

[2] = biological target: Furin (Homo sapiens) (UniProt P09958); experiment: Furin counterscreen qHTS for Zika virus inhibitors (AID 1347149); also: nearly all actives have a fitted effect of over 70% in size; also: potency is read from the fitted curve at half-maximal effect
Chain of Furin (Homo sapiens) (P09958 whole entry, looked up): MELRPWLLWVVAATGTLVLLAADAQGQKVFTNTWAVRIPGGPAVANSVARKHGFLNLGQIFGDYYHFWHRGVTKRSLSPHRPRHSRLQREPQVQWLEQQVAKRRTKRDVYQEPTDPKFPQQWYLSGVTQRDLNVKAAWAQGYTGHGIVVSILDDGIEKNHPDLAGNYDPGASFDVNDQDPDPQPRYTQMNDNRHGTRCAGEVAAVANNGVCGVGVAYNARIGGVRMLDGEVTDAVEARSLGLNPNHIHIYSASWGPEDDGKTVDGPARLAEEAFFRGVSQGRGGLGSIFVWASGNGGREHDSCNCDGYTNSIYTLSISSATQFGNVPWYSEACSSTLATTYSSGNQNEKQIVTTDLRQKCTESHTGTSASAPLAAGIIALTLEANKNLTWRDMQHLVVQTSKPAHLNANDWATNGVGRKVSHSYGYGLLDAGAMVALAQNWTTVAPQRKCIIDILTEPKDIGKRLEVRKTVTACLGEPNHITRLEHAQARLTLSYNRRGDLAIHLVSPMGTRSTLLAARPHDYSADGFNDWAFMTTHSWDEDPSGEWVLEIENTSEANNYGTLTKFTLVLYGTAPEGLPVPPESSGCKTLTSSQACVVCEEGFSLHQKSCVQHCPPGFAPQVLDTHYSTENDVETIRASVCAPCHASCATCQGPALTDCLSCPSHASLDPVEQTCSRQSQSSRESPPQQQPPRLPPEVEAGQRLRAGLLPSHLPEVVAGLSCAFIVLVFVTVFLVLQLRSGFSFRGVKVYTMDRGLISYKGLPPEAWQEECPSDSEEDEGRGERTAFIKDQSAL
Procedure, shortened: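 Fluorogenic cleavage of BOC-RVRR-AMC (2 microM final, Km ~15 µM) was monitored (ex 340, em 450 nm) at 37C after 15 min RT preincubation of 5 nM furin with compounds in HEPES pH 7.0 buffer with CaCl2 and Triton X-100. Percent inhibition was fitted to a 4-parameter Hill curve.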

[3] = qHTS profiling for inhibitors of Plasmodium falciparum proliferation (AID 504749); also: nearly all actives have a fitted effect of over 60% in size; also: potency is read from the fitted curve at half-maximal effect;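 as to activity, negative = inhibition: 0% = DMSO vehicle and full inhibition = artemisinin control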; details: P. falciparum in erythrocytes, SYBR Green DNA, 72 h, at 28.7 µM (top of the series)
Procedure, shortened: (§1)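 Parasite proliferation within erythrocytes, 72 h exposure. Endpoint: SYBR Green I fluorescence after overnight lysis at room temperature. Controls: 0.29 uM artemisinin, DMSO.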

[4] = test system: 7G8; experiment: as above; details: P. falciparum in erythrocytes, SYBR Green DNA, 72 h; series mostly up to 28.7 µM
Procedure, shortened: as §1

[5] = test system: ATS95; experiment: as above; details: P. falciparum in erythrocytes, SYBR Green DNA, 72 h; series mostly up to 28.7 µM
Procedure, shortened: as §1

[6] = test system: CP237; experiment: as above; details: P. falciparum in erythrocytes, SYBR Green DNA, 72 h; series mostly up to 28.7 µM
Procedure, shortened: as §1

[7] = test system: CP291; experiment: as above; details: P. falciparum in erythrocytes, SYBR Green DNA, 72 h; series mostly up to 28.7 µM
Procedure, shortened: as §1

[8] = test system: Dd2; experiment: as above; details: P. falciparum in erythrocytes, SYBR Green DNA, 72 h; series mostly up to 28.7 µM
Procedure, shortened: as §1

[9] = test system: FAB9; experiment: as above; details: P. falciparum in erythrocytes, SYBR Green DNA, 72 h; series mostly up to 28.7 µM
Procedure, shortened: as §1

[10] = test system: GB4; experiment: as above; details: P. falciparum in erythrocytes, SYBR Green DNA, 72 h; series mostly up to 28.7 µM
Procedure, shortened: as §1

[11] = test system: ICS; experiment: as above; details: P. falciparum in erythrocytes, SYBR Green DNA, 72 h; series mostly up to 28.7 µM
Procedure, shortened: as §1

[12] = test system: SC27B; experiment: as above; details: P. falciparum in erythrocytes, SYBR Green DNA, 72 h; series mostly up to 28.7 µM
Procedure, shortened: as §1

[13] = biological target: Calcium and integrin-binding protein 1 (Homo sapiens) (UniProt Q99828); experiment: Confirmatory qHTS for Identification of Calcium Integrin Binding Protein 1 (CIB1) Competitor (AID 1508617); also: % is scaled to controls: 0 for no effect and ±100 for the full control effect; nearly all actives have a fitted effect of over 65% in size
Chain of Calcium and integrin-binding protein 1 (Homo sapiens) (Q99828 whole entry, looked up): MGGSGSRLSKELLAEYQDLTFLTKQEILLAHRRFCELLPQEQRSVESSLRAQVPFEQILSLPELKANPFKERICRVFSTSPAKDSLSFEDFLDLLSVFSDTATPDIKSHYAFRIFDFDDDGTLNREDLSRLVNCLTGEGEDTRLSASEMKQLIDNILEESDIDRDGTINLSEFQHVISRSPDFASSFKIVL
Procedure, shortened: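 FP competition: CIB1-GST (1 uM final) in 5 mM HEPES pH 7.4, 125 mM NaCl, 5 mM CaCl2, 0.01% Tween20 preincubated 15 min RT with compounds (up to 114 uM), then FITC-alphaIIb peptide (100 nM), 15 min RT; Ex 480/Em 540.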

[14] = Stat Signaling Pathway (AID 446; active = well fitted curve in either direction with a large enough effect, not every such curve was filed as active;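 also: ME-180 cervical cancer cells given 40 pM IL-6 alongside compound; SIE-controlled beta-lactamase reporter measured as 460/530 nm FRET emission ratio; % is scaled to controls: 0 for no effect and ±100 for the full control effect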); details: ME-180 SIE beta-lactamase reporter, IL-6 stimulated, 5 h
Procedure, shortened: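 ME-180 cells carrying a SIE-driven beta-lactamase reporter are stimulated with 40 pM IL-6 for 5 h at 37C in the presence of compound. The 460/530 nm FRET substrate ratio is read after 2.5 h at RT. Data are normalised to 300 pM IL-6 and to 125 nM JAK inhibitor controls.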

[15] = qHTS Assay for Identification of Small Molecule Agonists for Thrombopoietin (TPO) Signaling Pathway (AID 917); also: % is scaled to controls: 0 for no effect and ±100 for the full control effect
Procedure, shortened: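 We measured Glycoprotein IIb promoter–luciferase output in IL-3-starved Ba/F3 murine cells expressing the human TPO receptor after 24 hrs at 37 C with compounds and 26 pM TPO.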

[16] = biological target: Muscarinic acetylcholine receptor M1 (Rattus norvegicus) (UniProt P08482); experiment: qHTS Assay for Antagonists of Acetylcholine Muscarinic M1 Receptor: Measurement of IP-One Response (AID 944); also: nearly all actives have a fitted effect of over 75% in size
Chain of Muscarinic acetylcholine receptor M1 (Rattus norvegicus) (P08482 whole entry, looked up): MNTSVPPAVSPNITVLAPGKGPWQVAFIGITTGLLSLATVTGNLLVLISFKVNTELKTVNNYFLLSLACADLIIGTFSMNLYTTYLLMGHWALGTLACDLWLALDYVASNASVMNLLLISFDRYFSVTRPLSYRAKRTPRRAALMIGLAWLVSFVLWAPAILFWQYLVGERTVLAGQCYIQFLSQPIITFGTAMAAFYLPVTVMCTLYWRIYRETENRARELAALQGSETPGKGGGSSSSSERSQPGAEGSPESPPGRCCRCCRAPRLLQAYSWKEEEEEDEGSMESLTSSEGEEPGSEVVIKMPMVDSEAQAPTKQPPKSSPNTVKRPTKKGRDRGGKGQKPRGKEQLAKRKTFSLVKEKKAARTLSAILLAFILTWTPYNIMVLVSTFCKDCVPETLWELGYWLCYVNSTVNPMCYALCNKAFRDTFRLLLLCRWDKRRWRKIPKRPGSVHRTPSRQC
Procedure, shortened: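 M1-CHO (rat), 2000 cells/well, overnight recovery; cpd 10 min; carbachol EC80 (200 nM), 30 min, HEPES buffer + 50 mM LiCl pH 7.4; IP-One HTRF, Ex 337, Em 620/665 nm.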

[17] = biological target: Pyruvate kinase (Leishmania mexicana) (UniProt Q27686); experiment: qHTS Validation Assay for Inhibitors of Leishmania Mexicana Pyruvate Kinase (AID 945);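 also: 0% = DMSO only neutral control wells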
Chain of Pyruvate kinase (Leishmania mexicana) (Q27686 2-499 E452W): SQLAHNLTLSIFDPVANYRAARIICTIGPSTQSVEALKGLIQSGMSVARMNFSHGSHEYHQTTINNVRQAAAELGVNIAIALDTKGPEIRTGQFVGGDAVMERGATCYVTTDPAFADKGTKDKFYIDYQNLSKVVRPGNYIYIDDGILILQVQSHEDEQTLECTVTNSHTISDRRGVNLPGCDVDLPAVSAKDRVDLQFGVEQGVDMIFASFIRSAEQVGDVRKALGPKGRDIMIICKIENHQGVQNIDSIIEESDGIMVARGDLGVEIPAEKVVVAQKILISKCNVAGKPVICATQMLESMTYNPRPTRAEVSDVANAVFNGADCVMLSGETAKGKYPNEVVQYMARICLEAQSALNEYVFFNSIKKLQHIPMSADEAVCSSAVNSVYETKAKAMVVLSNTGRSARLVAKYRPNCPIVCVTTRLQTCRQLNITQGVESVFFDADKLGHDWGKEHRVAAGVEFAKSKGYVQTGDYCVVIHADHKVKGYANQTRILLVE
Procedure, shortened: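 LmPYK E451W 0.2 nM; 0.5 mM PEP, 0.1 mM ADP, 7 mM MgCl2, 50 mM KCl, imidazole pH 7.2, 0.01% Tween 20, 0.05% BSA; 1 h RT; PKLight luminescence; DMSO-normalized.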

[18] = biological target: Pyruvate kinase PKM (Homo sapiens) (UniProt P14618); experiment: qHTS Assay for Activators of Human Muscle Pyruvate Kinase (AID 954; active = well fitted curve in the direction sought with a large enough effect, not every such curve was filed as active;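 also: 0% = uninhibited enzyme and -100% = no enzyme or full thiadiazolimine inhibition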)
Chain of Pyruvate kinase PKM (Homo sapiens) (P14618 whole entry, looked up): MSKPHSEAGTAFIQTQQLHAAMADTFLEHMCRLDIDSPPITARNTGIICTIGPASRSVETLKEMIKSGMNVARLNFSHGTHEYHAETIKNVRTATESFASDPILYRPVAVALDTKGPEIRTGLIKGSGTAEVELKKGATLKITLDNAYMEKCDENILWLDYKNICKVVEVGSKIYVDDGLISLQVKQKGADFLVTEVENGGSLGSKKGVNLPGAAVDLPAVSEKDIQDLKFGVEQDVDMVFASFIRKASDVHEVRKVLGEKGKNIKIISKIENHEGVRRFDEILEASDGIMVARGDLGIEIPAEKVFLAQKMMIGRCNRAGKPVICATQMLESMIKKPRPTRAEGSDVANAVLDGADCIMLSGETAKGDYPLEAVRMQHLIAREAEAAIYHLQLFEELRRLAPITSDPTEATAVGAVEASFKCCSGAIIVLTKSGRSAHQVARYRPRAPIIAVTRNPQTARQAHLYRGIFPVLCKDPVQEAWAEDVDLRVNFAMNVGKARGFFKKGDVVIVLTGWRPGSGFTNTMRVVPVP
Procedure, shortened: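 Purified human PKM2 (0.1 nM) with 0.5 mM PEP (Km) and 0.1 mM ADP in 50 mM imidazole pH 7.2, KCl, MgCl2, 1 h at room temperature; ATP formed read by coupled luciferase luminescence. Normalized to no-enzyme/110 uM thiadiazolimine inhibition; 0.3 nM enzyme column for activation.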

[19] = biological target: Alpha-galactosidase A (Homo sapiens) (UniProt P06280); experiment: Counterscreen for Glucocerebrosidase Inhibitors: qHTS Assay for Human alpha-Galactosidase at pH 4.5 (AID 992); also: 0% is about no effect
Chain of Alpha-galactosidase A (Homo sapiens) (P06280 whole entry, looked up): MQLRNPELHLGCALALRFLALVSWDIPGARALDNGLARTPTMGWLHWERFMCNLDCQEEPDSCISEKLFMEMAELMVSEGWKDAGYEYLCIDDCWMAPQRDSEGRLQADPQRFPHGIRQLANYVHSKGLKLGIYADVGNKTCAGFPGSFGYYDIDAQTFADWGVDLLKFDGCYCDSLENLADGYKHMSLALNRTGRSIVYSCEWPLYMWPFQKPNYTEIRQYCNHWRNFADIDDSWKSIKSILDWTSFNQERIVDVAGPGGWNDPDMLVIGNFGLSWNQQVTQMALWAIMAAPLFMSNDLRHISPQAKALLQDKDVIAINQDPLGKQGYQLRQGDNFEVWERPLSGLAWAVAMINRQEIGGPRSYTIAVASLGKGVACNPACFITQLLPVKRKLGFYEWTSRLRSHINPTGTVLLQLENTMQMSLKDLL
Procedure, shortened: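 Human enzyme (2 nM) with 80 uM 4-methylumbelliferyl alpha-D-galactopyranoside in 50 mM citric acid, 0.005% Tween-20, pH 4.5, 20 min at room temperature. Compounds 0.7 nM–77 uM; fluorescence Ex 365/Em 440 after pH 10 stop; AC50 from Hill fits.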

[20] = biological target: alpha-glucosidase (Oryza sativa, rice) (UniProt Q653V4); experiment: Counterscreen for Glucocerebrosidase Inhibitors: qHTS Assay for Rice alpha-Glucosidase at pH 5.0 (AID 997);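 also: 0% = full activity with enzyme and -100% = basal without enzyme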
Procedure, shortened: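 Rice alpha-glucosidase (4 nM final) with 400 uM 4-methylumbelliferyl-alpha-D-glucopyranoside in citrate buffer pH 5.0, 20 min at room temperature, stopped at pH 10; fluorescence 365/440 nm, compounds 0.7 nM–77 uM, AC50 from Hill fits.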

CN(Cc1ccc(C(=O)O)cc1)c1ccc(OCc2c(-c3c(Cl)cccc3Cl)noc2C2CC2)nc1C(F)(F)F
inactive: Potency [1]

CC(=O)N1c2ccc(-c3ccc(C(=O)O)cc3)cc2C(Nc2ccc(Cl)cc2)CC1C (stereo not given)
inactive: Potency [2]

CCCCC(=O)N(Cc1ccc(-c2ccccc2-c2nn[nH]n2)cc1)C(C(=O)O)C(C)C (stereo not given)
active: Potency [4] 11.2 µM | Potency [10] 13.5 µM | Potency [11] 7.94 µM
inactive: activity, negative = inhibition ([3]; parasite line A) 9.14% | activity, negative = inhibition ([3]; parasite line B) 6.89% | Potency [5] | Potency [6] | Potency [7] | Potency [8] | Potency [9] | Potency [12]

Cn1cnc(-c2nccc3c(=O)[nH]c(OCCCC(F)(F)F)nc23)c1
inactive: outcome [13]

CN(C)CCCCCCNC(=O)c1cccc(-c2cc(O)c3ncccc3c2)c1
inactive: outcome [13]

O=C(O)c1ccc(O)c2ncc(N3CCCN(CCc4cccc5ccccc45)CC3)cc12
inactive: Potency [1]
active: Potency [2] 49.4 µM

CC(C)=CCC/C(C)=C/CC/C(C)=C/CSc1ccccc1C(=O)O
inactive: activity, negative = inhibition ([14]; at 38 µM (top of the series)) 1.75% | Potency [15] | Potency [16] | Potency [17] | outcome [18] | outcome [19] | outcome [20]

CN1CCN(CCC=C2c3ccccc3Sc3ccc(S(=O)(=O)N(C)C)cc32)CC1
active: Potency [4] 5.01 µM | Potency [5] 11.2 µM | Potency [6] 11.2 µM | Potency [7] 15.1 µM | Potency [8] 12.6 µM | Potency [10] 13.5 µM | Potency [11] 7.94 µM | Potency [12] 11.2 µM
inactive: Potency [15] | Potency [16] | Potency [17] | outcome [18] | outcome [19] | outcome [20] | Potency [9]

CCOC(=O)CCC(=O)O[C@H]1[C@H](O[C@@H]2[C@@H](C)[C@H](O[C@H]3C[C@@](C)(OC)[C@@H](O)[C@H](C)O3)[C@@H](C)C(=O)O[C@H](CC)[C@@](C)(O)[C@H](O)[C@@H](C)C(=O)[C@H](C)C[C@@]2(C)O)O[C@H](C)C[C@@H]1N(C)C
inactive: activity, negative = inhibition ([14]; at 17.2 µM (top of the series)) 1.81%
